# According to PubChem BioAssay:
# The source made the active and inactive calls. Cut-off read from the data, not from the text of the source, unless noted: active = inhibition above about 80%; inactive = the rest.
# What was measured:
# [1] = growth inhibition, single agents and combos, CRL2098, cell-based, BGB or cisplatin IC20 combos, synergistic combos for chromothripsis tumors (AID 1671454); details: CRL2098 osteosarcoma cells, drug combinations, stronger effect = higher value;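 note: cells exposed for 96 h before readout; 0% = vehicle DMSO and 100% = killing by high DMSO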
# [2] = growth inhibition, single agents and combos, HD-MB03, cell-based, BGB or cisplatin IC20 combos, synergistic combos for chromothripsis tumors (AID 1671455; in the data active = inhibition above about 83%;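 note: 0% = vehicle DMSO and 100% = high DMSO as cytotoxic control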); details: HD-MB03 medulloblastoma cells, stronger effect = higher value
# [3] = growth inhibition, single agents and combos, UWB1.289, cell-based, BGB or cisplatin combos, synergistic combos for chromothripsis tumors (AID 1671456); details: UWB1.289 ovarian carcinoma cells, stronger effect = higher value;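 note: cells exposed to compound for four days; 0% = vehicle DMSO and 100% = killing by high DMSO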
# [4] = growth inhibition, single agents and combos, LFS_MB_2R, cell-based, cisplatin combos, synergistic combos for chromothripsis tumors (AID 1671457); details: LFS_MB_2R medulloblastoma cells, stronger effect = higher value;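 note: cells exposed to compound for four days before readout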
# [5] = growth inhibition, MDA-MB-436, cell-based, BGB or cisplatin combos, synergistic combos for chromothripsis tumors (AID 1671458; call rule not given here;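 note: cells exposed for 96 hours; 0% = vehicle DMSO and 100% = killing by high DMSO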); details: MDA-MB-436 breast carcinoma growth inhibition, drug combinations, stronger effect = higher value
# [6] = UWB1.289_BRCA1 ovarian cancer growth, cell-based, BGB or cisplatin combinations (AID 1671459); details: UWB1.289 BRCA1 ovarian carcinoma, drug combinations, stronger effect = higher value
# [7] = drug combination toxicity in non-malignant astrocytes – cell-based, BGB or cisplatin IC20 combos, cytotoxicity control for chromothriptic childhood tumor combination screen (AID 1671460); details: Human astrocytes, viability inhibition, drug combinations, at 0.5 µM, stronger effect = higher value;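 note: cells exposed to compounds for 96 hours before viability readout; 0% = vehicle and 100% = killing control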
# [8] = BT084 cell growth, single and combined drugs, ICGC_MB145, cisplatin and BGB IC40 combos (AID 1671461); details: BT084 medulloblastoma cells, drug combinations, stronger effect = higher value;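 note: cells exposed to drugs for 96 hours; 0% = vehicle DMSO and 100% = high DMSO full killing control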
# [9] = RCMB18 cell growth, single agent and combined, cisplatin and BGB IC40 combos (AID 1671462); details: RCMB18 medulloblastoma cells, stronger effect = higher value;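 note: cells exposed to compound for four days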
# [10] = CRL1545 cell growth, single agent and combined, cisplatin and BGB IC20 combos (AID 1671464); details: CRL1545 osteosarcoma cells, stronger effect = higher value;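 note: cells exposed to compound for 96 hours before readout; 0% = vehicle DMSO and 100% = high DMSO killing control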
# [11] = measured here: combination with cisplatin, at 0.5 µM
smiles,measurement,setting,value
COC1C(OC(N)=O)C(O)C(Oc2ccc3c(O)c(NC(=O)c4ccc(O)c(CC=C(C)C)c4)c(=O)oc3c2C)OC1(C)C (stereo not drawn),inhibition,[1]; at 0.5 µM,-21.7% (inactive)
same,inhibition,"[1]; measured here: combination with BGB at IC20, at 0.5 µM",-45.3%
same,inhibition,"[1]; measured here: combination with cisplatin at IC20, at 0.5 µM",-25.6%
same,inhibition,[2]; at 0.5 µM,-9.35% (inactive)
same,inhibition,"[2]; measured here: combo with BGB at IC20, at 0.5 µM",-5.37%
same,inhibition,"[2]; measured here: combo with cisplatin at IC20, at 0.5 µM",-13.3%
same,inhibition,[3]; at 0.5 µM,-6.21% (inactive)
same,inhibition,"[3]; measured here: inhibition with BGB combination, at 0.05 µM",-33.1%
same,inhibition,"[3]; measured here: inhibition with cisplatin combination, at 0.05 µM",-19.6%
same,inhibition,[4]; at 0.5 µM,-20.5% (inactive)
same,inhibition,[4]; [11],-9.82%
same,inhibition,"[4]; measured here: combination with cisplatin, at 5 µM",-11.7%
same,inhibition,[5]; at 0.5 µM,-31.4% (inactive)
same,inhibition,"[5]; measured here: BGB combination, at 0.5 µM",-38.4%
same,inhibition,"[5]; measured here: BGB combination, at 5 µM",-32.4%
same,inhibition,"[5]; measured here: cisplatin combination, at 0.5 µM",-35.8%
same,inhibition,"[5]; measured here: cisplatin combination, at 5 µM",-21%
same,inhibition,"[6]; BGB combination, concentration series, at 5 µM",-28.9%
same,inhibition,[6]; at 0.5 µM,-15.6% (inactive)
same,inhibition,"[6]; cisplatin combination, concentration series, at 5 µM",-9.79%
same,inhibition,[7],-3.92% (inactive)
same,inhibition,[7]; measured here: combo with BGB IC20,3.16%
same,inhibition,[7]; measured here: combo with cisplatin IC20,-8.92%
same,inhibition,[8]; at 0.5 µM,-4.18% (inactive)
same,inhibition,"[8]; cisplatin combination, at 0.5 µM",1.57%
same,inhibition,"[8]; cisplatin combination, at 5 µM",-32.1%
same,inhibition,"[8]; measured here: BGB IC40 combination 0.05 uM, at 0.05 µM",37.7%
same,inhibition,"[8]; single agent, at 5 µM",-18.6%
same,inhibition,[9]; at 0.5 µM,-22.3% (inactive)
same,inhibition,"[9]; cisplatin combo, at 5 µM",18.1%
same,inhibition,"[9]; measured here: BGB IC40 combination, at 0.05 µM",-10.1%
same,inhibition,[9]; [11],-16.8%
same,inhibition,"[9]; single agent, at 5 µM",-14.1%
same,inhibition,[10]; at 0.5 µM,-43.4% (inactive)
same,inhibition,"[10]; measured here: with BGB IC20 combination, at 0.5 µM",-36.9%
same,inhibition,"[10]; measured here: with cisplatin IC20 combination, at 0.5 µM",-46.6%
same,inhibition,"[10]; single agent, at 0.05 µM",-14.9%
same,inhibition,"[10]; single agent, at 5 µM",4.54%
